# Laboratory results as given in PubChem BioAssay AID651815 (National Center for Advancing Translational Sciences (NCATS), 2012).
# The campaign covered roughly 2,100 compounds. About 1,100 (52%) were called active. Roughly 29% stayed inconclusive and do not appear here. The call rests on the fitted dose curve; in most records, active means well fitted inhibition curve with a large enough effect; inconclusive means small, poorly fitted or top-dose-only effect; inactive means no such curve, though single readings can be large or run the other way. So high a share suggests a set chosen from earlier hits. Some of the results follow.
# Target: DNA dC->dU-editing enzyme APOBEC-3F (Homo sapiens) (UniProt Q8IUX4)
# Experiment: qHTS for inhibitors of Vif-A3F interactions: Cherry picks counterscreen; further: nearly all actives have a fitted effect of over 65% in size
# Conditions: HeLa A3F-eYFP/Vif cells, eYFP fluorescence, 24 h; series mostly up to 46.1 µM
# Summary of the method: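 HeLa cells stably expressing A3F-eYFP and Vif, cultured overnight, then treated 24 h at 37 degrees C with compounds at several concentrations; yellow fluorescence (488 nm Ex/500-530 nm Em) imaged on Acumen; MG132 positive control.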
# Potency means the concentration at half of the fitted maximal effect.
# Chain of DNA dC->dU-editing enzyme APOBEC-3F (Homo sapiens) (Q8IUX4 whole entry, looked up): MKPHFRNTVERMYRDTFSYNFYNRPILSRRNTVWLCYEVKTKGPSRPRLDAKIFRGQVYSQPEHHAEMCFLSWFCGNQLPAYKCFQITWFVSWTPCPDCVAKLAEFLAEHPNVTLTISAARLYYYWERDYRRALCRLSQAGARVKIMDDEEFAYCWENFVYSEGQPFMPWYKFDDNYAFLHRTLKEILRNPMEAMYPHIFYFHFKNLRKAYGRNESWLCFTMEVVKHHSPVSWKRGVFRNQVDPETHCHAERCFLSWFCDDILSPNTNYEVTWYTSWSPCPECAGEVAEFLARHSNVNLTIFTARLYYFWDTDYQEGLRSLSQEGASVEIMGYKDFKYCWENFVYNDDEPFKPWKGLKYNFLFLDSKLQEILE
row,Compound,Potency
1,CC(=Nc1ccccc1)C1=C(O)C(Cc2ccccc2)NC1=O (stereo unspecified),0.314 µM (active)
2,Cc1cc(/C=N/NC(=O)c2cc3ccccc3o2)c(C)n1C,inactive
3,COc1ccc(CN(C(C)=O)c2cccc(C)c2C)cc1,15.8 µM (active)
4,COc1cccc(/C=N/NC(=O)c2cc3c(OC)c(OC)ccc3[nH]2)c1OC,3.53 µM (active)
5,COCCNC(=S)N/N=C/c1ccc(-c2ccc([N+](=O)[O-])cc2)o1,15.8 µM (active)
6,CCOc1ccc(NC(=O)/C(C#N)=C/c2ccc(N3CCCC3)c(C)c2)cc1,5.8 µM (active)
7,CCCOc1ccc2cc(C(=O)NCc3ccccc3)c(=O)oc2c1,inactive
8,Cc1nnc(SCC(=O)NCc2ccccc2F)c2nn(-c3ccc(Cl)cc3)c(C)c12,14.6 µM (active)
9,O=C(Oc1ccc(Cl)c2cccnc12)c1ccco1,inactive
10,COc1ccc(NC(=O)CSc2ccc3c4c(cccc24)C(=O)c2ccccc2-3)cc1,14.6 µM (active)
11,COc1ccc(NC(=O)c2sc3nc(-c4cccnc4)ccc3c2N)cc1OC,5.8 µM (active)
12,Cc1cc(N2CCN(c3ccc([N+](=O)[O-])c4cccnc34)CC2)c2ccccc2n1,20.6 µM (active)
13,NC(=S)N/N=C/c1ccccc1OC(=O)/C=C/c1ccccc1,inactive
14,N#Cc1c(-c2ccccc2F)cc(C2CC2)nc1SCC(=O)c1cccs1,14 µM (active)
15,CS(=O)(=O)N1N=C(c2ccccc2)CC1c1ccc2c(c1)OCO2 (stereo unspecified),14 µM (active)
16,CC(C)OC(=O)c1cc(C(=O)c2cc(F)ccc2O)coc1=N,20.6 µM (active)
17,O=[N+]([O-])c1ccc(N/N=C/c2c[nH]c3ccccc23)c(S(=O)(=O)Nc2ccc(Cl)cc2)c1,18.4 µM (active)
18,COc1ccccc1N=C1NC(=O)/C(=C/c2ccc(N(C)C)cc2)S1,6.51 µM (active)
19,Cc1ccc2nc(-c3ccccn3)c(NC3CCCC3)n2c1,inactive
20,C=CCSc1nc2ccccc2n1C(=O)/C=C/c1cc(OC)c(OC)c(OC)c1,6.27 µM (active)
21,CCOc1ccccc1Nc1nnc(-c2cc3cc(Cl)ccc3oc2=O)s1,5.17 µM (active)
22,C=CCOC(=O)C1=C(C)NC(C)=C(C(=O)OCC=C)C1c1cn(-c2ccccc2)nc1-c1ccco1,inactive
23,Cc1ccc2c(Cl)c(C)c(N3CCCC3)nc2n1,inactive

row,Compound,Potency
1,COc1ccc(NC(=O)C2(C)Cc3c(-c4cccc(C(N)=O)c4)ccnc3O2)cc1 (stereo unspecified),6.27 µM (active)
2,O=C(COC(=O)C12CC3CC(CC(Cl)(C3)C1)C2)N1CCCCC1,inactive
3,Cc1ccc2nc(/C(C#N)=C/c3ccc(-c4ccc(F)cc4F)o3)[nH]c2c1,4.61 µM (active)
4,COc1ccc(-n2nnnc2-c2ccccc2)cc1,2.5 µM (active)
5,CCS(=O)(=O)N1N=C(c2cccc(NS(C)(=O)=O)c2)CC1c1ccc(C)cc1 (stereo unspecified),18.4 µM (active)
6,Cc1cc2nc3s/c(=C/c4ccc(-c5ccccc5C(=O)O)o4)c(=O)n3c2cc1C,11.6 µM (active)
7,COc1cc(/C=C(\C#N)c2nc3ccccc3s2)ccc1OCC(=O)Nc1ccccc1,15.8 µM (active)
8,Cc1nn(-c2ccc(F)cc2)c(Cl)c1/C=C1\C(=O)Nc2ccccc21,5.59 µM (active)
9,CSCC[C@H](NC(=O)[C@H](Cc1ccccc1)n1c(=O)[nH]c2ccccc2c1=O)C(=O)N1CCC[C@@H]1C(=O)O,inactive
10,CCc1ccc(NC(=O)/C(C#N)=C/c2cc3ccc(C)cc3nc2N2CCOCC2)cc1,23.1 µM (active)
11,S=C(Nc1ccccc1)N1CCn2c1nc1ccccc12,inactive
12,C/C(=N\NC(=S)NC(C)C)c1ccc(C(C)(C)C)cc1,inactive
13,CCOc1cc(/C=C(\C#N)c2nc(-c3cccs3)c(NC(C)=O)s2)ccc1O,inactive
14,COc1cc(/C=N\Nc2ccc([N+](=O)[O-])cc2)ccc1OCC(=O)Nc1ccc(C)c(C)c1,0.651 µM (active)
15,CC12CC3CC(C)(C1)CC(C(=O)NC(=S)N1CCOCC1)(C3)C2,inactive
16,COc1ccccc1NC(=O)c1sc2ncn(CC(=O)Nc3ccccc3)c(=O)c2c1C,20.6 µM (active)
17,O=C(COc1ccc(C(=O)c2ccccc2)cc1)NCc1ccc(F)cc1,1.98 µM (active)
18,C=C(C(=O)c1ccccc1)C(C)C(=C)C(=O)c1ccccc1,3.53 µM (active)
19,O=S(=O)(Nc1nc2ccccc2nc1N1CCN(c2ccccn2)CC1)c1ccc(Cl)cc1,16.4 µM (active)
20,COc1ccc(-c2ccc3c(c2)S(=O)(=O)c2cccc(C(=O)NCc4cccc(OC(F)(F)F)c4)c2C3=O)cc1OC,3.66 µM (active)
21,COC(=O)c1sccc1NC(=S)Nc1cc(C)cc(C)c1,inactive
22,Cc1cc(/C=C2\SC(=Nc3ccccc3)NC2=O)c(C)n1-c1ccc(S(N)(=O)=O)cc1,1.98 µM (active)
23,COc1ccc(-c2coc3cc4oc(=O)cc(-c5ccccc5)c4cc23)cc1F,1.98 µM (active)

row,Compound,Potency
1,CCc1ccc(CNC(=O)Cc2ccc(NC(=O)C3=C(C)OCCS3)cc2)cc1,1.12 µM (active)
2,Cc1ccc(Cl)cc1NC(=O)Nc1cn(CC(C)C)c(=O)c2ccccc12,inactive
3,O=C(O)CSc1c2ccccc2cc2ccccc12,inactive
4,CC(=O)Nc1ccc(S(=O)(=O)N2c3ccccc3C(C)=CC2(C)C)cc1,2.23 µM (active)
5,Cc1ccc(CNC(=O)c2cccc3c2C(=O)c2ccc(N4CCC(C)CC4)cc2S3(=O)=O)cc1,14.6 µM (active)
6,COc1cnc(-c2ccccn2)nc1Oc1ccc(F)cc1F,inactive
7,Cc1cc(C(F)(F)F)c(C#N)c(SCC(=O)Nc2nc3ccccc3s2)n1,16.4 µM (active)
8,Cc1[nH]c2ccccc2c1/C=C/c1ccc2ccccc2n1,18.4 µM (active)
9,Nc1c(C(=O)c2ccc(Cl)cc2)sc2nc3c(cc12)CCC3,18.4 µM (active)
10,Cc1c(=O)n(OCc2ccc(Cl)cc2)c2ccccc2[n+]1[O-],inactive
11,COc1ccc(-c2cnnc(N/N=C/c3ccc(O)c(OC)c3)n2)cc1,9.94 µM (active)
12,Cc1cccc(/C=C/C(=O)c2ccc([N+](=O)[O-])o2)c1,4.98 µM (active)
13,CCCC(=O)Nc1nc2ccc(NC(=O)c3ccccc3F)cc2s1,4.44 µM (active)
14,COc1cccc(-c2ccc3c(N)c(C(=O)c4ccc(Br)cc4)sc3n2)c1,23.1 µM (active)
15,O=C(CSc1nc2ccccc2s1)c1cc2ccccc2o1,inactive
16,Cc1sc2ncn(CC(=O)NCc3ccccc3)c(=O)c2c1C,inactive
17,O=[N+]([O-])c1ccc(N=Nc2ccc(O)c3ccccc23)cc1,inactive
18,O=C(Cn1cnc2c(cnn2-c2ccc(F)cc2)c1=O)NCc1ccco1,9.94 µM (active)
19,Cc1cccc2cc3c(N)c(C(=O)N4CCCc5ccccc54)sc3nc12,20.6 µM (active)
20,COCCNC(=S)N/N=C(\C)c1ccccc1O,inactive
21,CN(C)CCNc1ccc2ncn3c4ccc(O)cc4c(=O)c1c23,20.6 µM (active)
22,COc1cc(C2c3cc4c(cc3C(OC3OC5COC(c6cccs6)OC5C(O)C3O)C3COC(=O)C23)OCO4)cc(OC)c1O (stereo unspecified),11.2 µM (active)
23,CCn1c(O)c(/C=N/N=C/c2ccc(OC)cc2)c2cc(C3=NNC(=O)CC3)ccc21,6.51 µM (active)

row,Compound,Potency
1,COc1cc(C(=O)Nc2ccc3c(c2)ncn3C)cc(OC)c1OC,5.59 µM (active)
2,CC(C)(C)OC(=O)NC(Cc1ccccc1)C(=O)N1CCC(C(=O)NCC(=O)Nc2ccc(F)cc2)CC1 (stereo unspecified),23.1 µM (active)
3,COc1ccc(/C=N/NC(=O)c2[nH]nc3c2CCc2ccccc2-3)cc1OC,4.98 µM (active)
4,CN(C)CCCN(C(=O)/C=C/c1cccs1)c1nc2ccc(F)cc2s1,inactive
5,CC(=O)c1cccc(NC(=S)N2c3ccccc3CC2C)c1 (stereo unspecified),inactive
6,COc1cc(/C=C2/SC(=Nc3ccc(O)cc3)NC2=O)ccc1O,13 µM (active)
7,CN(C)S(=O)(=O)c1ccc2c(c1)/C(=C/c1cc3c([nH]1)CCCC3)C(=O)N2,2.23 µM (active)
8,Cc1cnc(NC(=O)CC(C)c2ccccc2)s1 (stereo unspecified),5.59 µM (active)
9,C=CCNC(=S)N/N=C(\C)c1ccc(OC)cc1,inactive
10,Cn1cccc1/C=C1\SC(=Nc2ccccc2)NC1=O,5.59 µM (active)
11,Cc1cc(C)cc(C(=O)N2CC(=O)Nc3ccccc32)c1,0.994 µM (active)
12,CCC(=Nc1ccccc1O)C1=C(O)CC(c2ccccc2)CC1=O (stereo unspecified),inactive
13,Nc1c(C(=O)c2ccccc2)sc2snc(SCC(=O)c3ccccc3)c12,15.8 µM (active)
14,Cc1ccc(C2=NN(S(=O)(=O)c3ccccc3)C(c3ccccc3O)C2)cc1 (stereo unspecified),18.4 µM (active)
15,N#Cc1c(Nc2ccccc2)[n+]([O-])c2ccc(Cl)cc2[n+]1[O-],inactive
16,COc1cc(C(=O)NCCOc2cc(C)cc(C)c2)cc(OC)c1OC,2.8 µM (active)
17,CCCc1nc2c(C)cc(Br)cn2c1Cc1ccccc1,inactive
18,COc1cc2ccccc2cc1C(=O)N/N=C/c1cccs1,1.77 µM (active)
19,COc1ccccc1N1N=C(c2ccc([N+](=O)[O-])cc2)CC1c1ccccc1 (stereo unspecified),1.12 µM (active)
20,CCN(CC)C(=O)Cn1c(=O)n(-c2ccccc2)c(=O)c2c3c(sc21)CCC3,23.1 µM (active)
21,Clc1ccc2c(c1)C(C1=NCCN1)c1ccccc1CS2 (stereo unspecified),3.14 µM (active)
22,CCS(=O)(=O)c1nn2c(N)c(/C=C3/C=CC(=O)C(OC)=C3)c(=O)nc2s1,inactive
